# Assay results: PubChem BioAssay AID1159606 (Sanford-Burnham Center for Chemical Genomics, 2016)
# Out of some 360,000 compounds screened, about 7,300 (2%) were called active. Only a selection was taken, and actives are over-represented in it overall. A number with no mark means an inactive call. Rule as the data show it: active = inhibition above about 50%; inactive = the rest.
# Assay: inhibitors of TWEAK-Fn14 signaling, primary screen, luciferase reporter cells, uHTS (AID 1159606)
# Details: TWEAK-stimulated Fn14 reporter cells, luciferase luminescence, 8 h; at 10 µM; stronger effect = higher value
row,Compound,inhibition
1,Cc1ccc2c(c1)N(CC(=O)N1CCC(O)CC1)C(=O)CO2,33.3%
2,O=C(Nc1ccc(NC(=O)c2cccs2)cn1)c1ccco1,57.4% (active)
3,CNC(=O)C(NC(=O)c1ccccc1)=C(C)C,4.65%
4,Cn1c(=O)c2cc(NC(=O)NCCc3cccs3)ccc2n1Cc1cccc(C(F)(F)F)c1,4.52%
5,CN1CCN(S(=O)(=O)c2ccc(N3CCN(S(=O)(=O)c4cccs4)CC3)nc2)CC1,-14.8%
6,CCC(=O)Nc1nnc(S(=O)(=O)N2CCCc3ccccc32)s1,-3.9%
7,CCCC1C(=O)N2C(N(C)C)=Nc3ccc(C)cc3N2C1=O (configuration not stated),-18.1%
8,Cc1ccc(CNC(=O)CCCNC(=O)c2ccc(Cl)cc2)n1C,-27.7%
9,O=C1C(Sc2cccc(F)c2)=C[C@@]2(O)CC[C@@H](O)[C@]1(Sc1cccc(F)c1)[C@H]2O,31.5%
10,CN1C(CC(=O)Nc2ccc(Br)cc2)c2ccccc2CC1(C)C (configuration not stated),12.1%
11,COCCCNC(=O)CCc1nc2cccnc2n1Cc1ccc(OC)cc1,16.3%
12,O=C(Nc1ccc(Cl)cc1)c1cc2nc(C3CC3)cc(C(F)(F)F)n2n1,-7.24%
13,CC(C)C[C@@H]1Cc2[nH][nH]c(=O)c2[C@H](CCc2ccccc2)O1,17%
14,Cc1ccc(C2Nc3ccccc3C(=O)N2CCN2CCNC2=O)cc1 (configuration not stated),-6.92%
15,CCc1cccc(CC)c1NC(=S)NCc1ccc2[nH]c(C)cc2c1,12.3%
16,O=c1cc(N2CCCCC2)c(-c2ccccc2)nn1Cc1cccc(F)c1,-1.41%
17,COc1cccc(/C=C/C(=O)OCC(=O)N2CCN(c3ccccc3)CC2)c1,77.7% (active)
18,O=C(/C=C/c1ccc(Cl)c([N+](=O)[O-])c1)c1ccc(O)cc1,84.1% (active)
19,Cc1ccc(CNC(=O)c2cccc3c2C(=O)c2ccc(N4CCC(C)CC4)cc2S3(=O)=O)cc1,21%
20,CC1CCCCC1NC(=O)CN1CCC(O)(c2ccc3c(c2)OCO3)CC1 (configuration not stated),3.52%
21,CCOC(=O)C1CCCN(C(=O)COc2ccc(N(C)S(=O)(=O)c3ccc(C)cc3)cc2)C1 (configuration not stated),9.89%
22,CCCCNc1c(-c2cccc(Sc3ccc(OC)cc3)c2)nc2ccccn12,53.7% (active)
23,COC(=O)c1ccccc1SC1CC(=O)N(c2cccc(C)c2)C1=O (configuration not stated),-5.63%

row,Compound,inhibition
1,CCOC(=O)c1sc(NC(=O)c2sc(C)nc2C)nc1C,-39.5%
2,Cc1cc(C(C)(C)C)cc(C)c1N,-8.01%
3,Oc1cc(O)c2c(c1)OC(c1ccc(O)c(O)c1)C(O)C2 (configuration not stated),-8.69%
4,O=C(CSc1cccc[n+]1[O-])c1ccc(-c2ccccc2)cc1,2.59%
5,CC1COc2ccccc2N1C(=O)c1ccc(F)cc1 (configuration not stated),0.29%
6,COc1cc(/C=C/C(=O)OCC(=O)Nc2cccc(Oc3ccccc3)c2)ccc1O,14.2%
7,O=C(CCCCCn1c(=S)[nH]c2cc3c(cc2c1=O)OCO3)N1CCN(c2ccc(F)cc2)CC1,-18.2%
8,COC(c1ccccc1)(c1ccccc1)C(Oc1nc(C)cc(C)n1)C(=O)O (configuration not stated),1.41%
9,COc1ccc(CN2C(=O)C(CC(=O)NCCN3CCOCC3)CC(C(=O)N(C(C)C)C(C)C)=C2C)cc1 (configuration not stated),14.2%
10,N#Cc1ccccc1NC(=O)c1ccc2c(c1)OCO2,-17.5%
11,O=C(NC(=S)Nc1ccccc1C(=O)O)c1ccc(-c2ccc(Br)cc2)o1,47.2%
12,Cc1cc(C(=O)COC(=O)CCCN2C(=O)c3ccccc3C2=O)c(C)n1C,5.35%
13,CC(C)(C)n1ncc2c(=O)n(Cc3c(Cl)cccc3Br)cnc21,3.93%
14,Cc1ccc(Nc2nc(CSc3nnc(-c4ccncc4)n3-c3ccccc3C)cs2)cc1,74.3% (active)
15,Cc1ccc(C(=O)NCC(=O)OCc2nnc(-c3ccccc3)o2)cc1,9.26%
16,NC(N)=Nc1nc(-c2ccccc2)c2cc(Cl)ccc2n1,-9.76%
17,O=C(Nc1ccncc1)c1c(F)cccc1F,66.7% (active)
18,CCS(=O)(=O)c1ccc2c(c1)N(S(=O)(=O)c1ccccc1)CC(C(=O)O)O2 (configuration not stated),-19.1%
19,COc1ccc(Cl)cc1NC(=O)COC(=O)C(CC(C)C)N1C(=O)C2CC=CCC2C1=O (configuration not stated),-4.03%
20,CCN(CCCNC(=O)CCn1c(=O)[nH]c2ccsc2c1=O)c1ccccc1,-1.46%
21,O=C1c2ccncc2C(=O)N1C1CCCCC1,-3.74%
22,O=C(Cc1ncc(C(F)(F)F)cc1Cl)Nc1cccc(Br)c1,6.6%
23,CN1CCN(c2ccc(NC(=O)c3ccc4c(c3)OCCO4)cc2Cl)CC1,17.5%

row,Compound,inhibition
1,Cc1cccc(NC(=S)NCc2ccc3[nH]c4c(c3c2)CCCC4)c1,70.9% (active)
2,CCC1CCCCN1C(=O)CSc1nc2c(c(=O)n1C)SC(C)C2 (configuration not stated),4.38%
3,O=C(COc1ccc(-n2cnnn2)cc1)Nc1ccccc1Cl,-14.3%
4,CC(NC(=O)COC(=O)c1ccc(Cl)cc1O)c1ccc(F)cc1 (configuration not stated),-8.36%
5,CC(=O)Nc1ccc(NC(=O)C(C)OC(=O)c2ccccc2C(=O)c2ccc(Cl)c([N+](=O)[O-])c2)cc1 (configuration not stated),95.7% (active)
6,CN1CCC(N(C)S(=O)(=O)c2ccc(NC(=O)c3cccc(C#N)c3)cc2)CC1,5.91%
7,Cc1cccc(OCC(=O)NCC(=O)N/N=C/c2ccc(N(C)C)cc2)c1,-4.48%
8,Clc1ccc(-c2nnc(SCc3nc4ccccc4s3)o2)cc1,-3.77%
9,Cc1ccc(-c2cnc(C(O)c3cc(Cl)cc(Cl)c3)[nH]2)cc1 (configuration not stated),-5.74%
10,COc1cccc2cc(C(=O)N(C)C)c(=O)oc12,0.46%
11,c1nnc2c3c4c(sc3ncn12)CCC4,58.9% (active)
12,Cc1cccc(C)c1NC(=O)CNC(=O)c1ccc(N2CCOCC2)c([N+](=O)[O-])c1,8.19%
13,O=C(Cc1cccc2ccccc12)NCCC1=CCCCC1,99.4% (active)
14,CCOc1ccccc1-c1cc(C(=O)N2CCOCC2)c2ccccc2n1,-5.73%
15,O=C(NCc1ccccc1)[C@@H]1CSC2c3ccccc3C(=O)N21 (some centres not stated),8.08%
16,FC(F)(F)C1CCCN(c2nsc3ccccc23)C1 (configuration not stated),7.5%
17,CC(C)CCNC(=O)c1ccc2c(Cl)c3c(nc2c1)CCC3,58.4% (active)
18,COc1ccccc1OCc1nc2ccccc2s1,72.9% (active)
19,Cc1ccc(S(=O)(=O)N2CCC(=O)N([C@H](COCc3ccccc3)Cc3ccccc3)CC2)cc1,1.7%
20,Cn1c(N)c(C(=O)COC(=O)/C=C/c2ccc(OC(F)F)cc2)c(=O)n(C)c1=O,-0.1%
21,O=C(/C=C/NCc1ccc(F)cc1)c1ccccc1,-22.1%
22,Cc1ccc(N(CC(=O)Nc2cc(C)cc(C)c2)S(=O)(=O)c2cccc3nonc23)cc1,9.38%
23,C[C@H](NC(=O)[C@@H]1CCCN1C(=O)[C@@H]1CCCN1C(=O)c1ccccc1)c1ccccc1,-2.63%

row,Compound,inhibition
1,FC(F)(F)c1ccc2nnc(-c3c(Cl)cccc3Cl)n2c1,0.93%
2,O=c1oc(/C=C/c2ccccc2)nc2ccccc12,55.3% (active)
3,COc1ccc(CCNC(=S)NC(=O)/C=C/c2ccc(C)cc2)cc1OC,-15.4%
4,COc1ccc(CC(=O)Nc2nc(-c3ccc(F)c(F)c3)cs2)cc1OC,59% (active)
5,Cc1ccc2c(Cl)c(C(=O)NCCCn3ccnc3)sc2c1,-11.3%
6,Cc1cc(CNC(=O)C2CCC(=O)N(CCc3ccc(Cl)cc3)C2)no1 (configuration not stated),0.87%
7,CS/C(=C\C(=O)c1ccco1)Nc1ccccc1Cl,-3.35%
8,COCCOC(=O)c1c(C)oc2cc(Br)c(OCC(N)=O)cc12,-6.98%
9,Cc1cc([N+](=O)[O-])nn1CC(=O)Nc1ccc(Cc2ccncc2)cc1,8.17%
10,c1ccc(-c2noc(-c3cccs3)n2)nc1,76.2% (active)
11,C#Cc1ccc([C@@H]2C=C(C(=O)O)O[C@H](OCCCCO)C2)cc1,-4.22%
12,O=C(c1ccccc1)N1CCN(c2cc(-c3ccccc3)nc3cc(-c4cccc(Cl)c4)nn23)CC1,50.7% (active)
13,CCOC(=O)c1cc(-c2sc(NC(=O)c3ccccc3)nc2C)n(Cc2ccccc2)n1,54.7% (active)
14,O=C(CC[C@H]1O[C@@H](n2ccc(=O)[nH]c2=O)[C@H](O)[C@@H]1O)N[C@H](Cc1ccccc1)C(=O)NCc1ccco1,10.1%
15,Cc1cccc(-n2c(=O)c3c(C)c(C)sc3n(CC(N)=O)c2=O)c1,21.1%
16,O=C(Nc1ccc(Cl)cn1)c1ccc2c(c1)OCCO2,66.8% (active)
17,COC(=O)[C@]12CCCCC=C1N(Cc1ccco1)C(=O)[C@H](CC(=O)NCCCCc1ccccc1)C2,16.9%
18,Cc1c(Br)c([N+](=O)[O-])nn1CC(=O)N1CCN(Cc2ccccc2)CC1,-4.42%
19,COc1ccc(CC(=O)Nc2ccccc2NC(=O)c2ccco2)cc1OC,-18.6%
20,O=C1OCCOC2CCCc3oc(-c4ccccc4)c1c32 (configuration not stated),16.6%
21,CC(=O)Nc1ccc(S(=O)(=O)N2CCC(C(=O)N[C@@H](Cc3ccccc3)C(=O)O)CC2)cc1,-3.83%
22,COCc1nnc(NC(=O)c2ccc3c(c2)OCO3)s1,14.7%
23,O=C(NCc1ccccc1Cl)c1csc([C@@H]2O[C@H](CO)[C@@H](O)[C@H]2O)n1,-0.12%
